{"source": "the supplement of paper PMC8728848", "test_in_all_cases": "glycan array binding signal (z-score within array); higher = stronger binding", "settings_in_all_cases": "glycan notation: IUPAC condensed, linker removed; mutation: R144S", "key": {"[1]": {"target": "Fuc(a1-2)Gal(b1-3)GlcNAc(b1-3)[Fuc(a1-3)[Gal(b1-4)]GlcNAc(b1-6)]Gal(b1-4)Glc", "outline": "(§1)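 Glycan array data came from 3228 arrays in the Consortium for Functional Glycomics database, and only arrays with an available protein sequence were kept. Glycan names were put into IUPAC-condensed notation, and columns mapping to the same glycan were averaged. The binding signal is a within-array Z-score, averaged across arrays of one protein sequence run at different concentrations or buffers and across linkers. A negative Z-score can be read as non-binding.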"}, "Fuc(a1-2)Gal(b1-4)Glc6S": {"target": "Fuc(a1-2)Gal(b1-4)Glc6S", "outline": "as §1"}, "[2]": {"target": "Fuc(a1-2)Gal(b1-4)GlcNAc6S", "outline": "as §1"}, "[3]": {"target": "Fuc(a1-2)Gal(b1-4)[Fuc(a1-3)]GlcNAc(b1-3)Gal(b1-4)[Fuc(a1-3)]GlcNAc", "outline": "as §1"}, "[4]": {"target": "Fuc(a1-2)[Gal(a1-3)]Gal(b1-3)GlcNAc(b1-2)Man(a1-3)[Fuc(a1-2)[Gal(a1-3)]Gal(b1-3)GlcNAc(b1-2)Man(a1-6)]Man(b1-4)GlcNAc(b1-4)GlcNAc", "outline": "as §1"}, "[5]": {"target": "Fuc(a1-2)[Gal(a1-3)]Gal(b1-4)GlcNAc(b1-2)Man(a1-3)[Fuc(a1-2)[Gal(a1-3)]Gal(b1-4)GlcNAc(b1-2)Man(a1-6)]Man(b1-4)GlcNAc(b1-4)GlcNAc", "outline": "as §1"}, "[6]": {"target": "Fuc(a1-2)[GalNAc(a1-3)]Gal(b1-3)GlcNAc(b1-2)Man(a1-3)[Fuc(a1-2)[GalNAc(a1-3)]Gal(b1-3)GlcNAc(b1-2)Man(a1-6)]Man(b1-4)GlcNAc(b1-4)GlcNAc", "outline": "as §1"}, "[7]": {"target": "Fuc(a1-2)[GalNAc(a1-3)]Gal(b1-4)GlcNAc(b1-2)Man(a1-3)[Fuc(a1-2)[GalNAc(a1-3)]Gal(b1-4)GlcNAc(b1-2)Man(a1-6)]Man(b1-4)GlcNAc(b1-4)GlcNAc", "outline": "as §1"}, "[8]": {"target": "Fuc(a1-2)[GalNAc(a1-3)]Gal(b1-4)GlcNAc(b1-3)Gal(b1-4)GlcNAc(b1-3)Gal(b1-4)GlcNAc", "outline": "as §1"}, "[9]": {"target": "Fuc(a1-2)[GalNAc(a1-3)]Gal(b1-4)[Fuc(a1-3)]GlcNAc", "outline": "as §1"}, "[10]": {"target": "Fuc(a1-3)[Gal3S(b1-4)]GlcNAc", "outline": "as §1"}, "[11]": {"target": "Gal(a1-4)Gal(b1-3)GlcNAc(b1-2)Man(a1-3)[Gal(a1-4)Gal(b1-3)GlcNAc(b1-2)Man(a1-6)]Man(b1-4)GlcNAc(b1-4)GlcNAc", "outline": "as §1"}, "Gal(a1-4)Gal(b1-4)Glc": {"target": "Gal(a1-4)Gal(b1-4)Glc", "outline": "as §1"}, "[12]": {"target": "Gal(b1-3)GalNAc(a1-3)[Fuc(a1-2)]Gal(b1-4)GlcNAc", "outline": "as §1"}, "[13]": {"target": "Gal(b1-3)GlcNAc(b1-3)Gal(b1-4)GlcNAc(b1-6)[Gal(b1-3)GlcNAc(b1-3)]Gal(b1-4)Glc", "outline": "as §1"}, "[14]": {"target": "Gal(b1-3)[Fuc(a1-4)]GlcNAc(b1-3)Gal(b1-4)[Fuc(a1-3)]GlcNAc", "outline": "as §1"}, "[15]": {"target": "Gal(b1-3)[Neu5Ac(a2-6)]GalNAc", "outline": "as §1"}, "[16]": {"target": "Gal(b1-4)GalNAc(a1-3)[Fuc(a1-2)]Gal(b1-4)GlcNAc", "outline": "as §1"}, "[17]": {"target": "Gal(b1-4)GlcNAc(b1-3)[Gal(b1-4)GlcNAc(b1-6)]Gal(b1-4)GlcNAc", "outline": "as §1"}, "Gal3S(b1-4)GlcNAc6S": {"target": "Gal3S(b1-4)GlcNAc6S", "outline": "as §1"}, "GalNAc(a1-3)Gal": {"target": "GalNAc(a1-3)Gal", "outline": "as §1"}, "[18]": {"target": "GalNAc(b1-3)Gal(a1-4)Gal(b1-4)GlcNAc(b1-3)Gal(b1-4)Glc", "outline": "as §1"}, "GalNAc(b1-3)GalNAc": {"target": "GalNAc(b1-3)GalNAc", "outline": "as §1"}, "[19]": {"target": "GlcNAc(a1-4)Gal(b1-4)GlcNAc(b1-3)Gal(b1-4)Glc", "outline": "as §1"}, "[20]": {"target": "GlcNAc(b1-2)[GlcNAc(b1-4)]Man(a1-3)[GlcNAc(b1-2)Man(a1-6)]Man(b1-4)GlcNAc(b1-4)GlcNAc", "outline": "as §1"}, "[21]": {"target": "GlcNAc(b1-3)Gal(b1-3)GalNAc", "outline": "as §1"}, "GlcNAc(b1-3)Gal(b1-4)Glc": {"target": "GlcNAc(b1-3)Gal(b1-4)Glc", "outline": "as §1"}, "[22]": {"target": "GlcNAc(b1-3)Gal(b1-4)GlcNAc", "outline": "as §1"}, "Man(a1-3)[Man(a1-6)]Man": {"target": "Man(a1-3)[Man(a1-6)]Man", "outline": "as §1"}, "[23]": {"target": "Neu5Ac(a2-3)Gal(b1-4)GlcNAc6S", "outline": "as §1"}}, "note": "Only a selection was taken, and the strongest signals are over-represented in it overall.", "data": [{"binder": "Gal 3 (Homo sapiens), P17931 (protein) MADNFSLHDALSGSGNPNPQGWPGAWGNQPAGAGGYPGASYPGAYPGQAPPGAYPGQAPPGAYHGAPGAYPGAPAPGVYPGPPSGPGAYPSSGQPSAPGAYPATGPYGAPAGPLIVPYNLPLPGGVVPRMLITILGTVKPNANSILDFQRGNDVAFHFNPRFNENNRRVIVCNTKLDNNWGREERQSVFPFESGKPFKIQVLVEPDHFKVAVNDAHLLQYNHRVKKLNEISKLGISGDIDLTSASYTMI", "values": [{"measurement": "glycan array binding signal (z-score)", "setting": "[1]", "value": 0.343}, {"measurement": "glycan array binding signal (z-score)", "setting": "Fuc(a1-2)Gal(b1-4)Glc6S", "value": -0.313}, {"measurement": "glycan array binding signal (z-score)", "setting": "[2]", "value": 0.788}, {"measurement": "glycan array binding signal (z-score)", "setting": "[3]", "value": -0.357}, {"measurement": "glycan array binding signal (z-score)", "setting": "[4]", "value": 4.81}, {"measurement": "glycan array binding signal (z-score)", "setting": "[5]", "value": 5.46}, {"measurement": "glycan array binding signal (z-score)", "setting": "[6]", "value": 6.11}, {"measurement": "glycan array binding signal (z-score)", "setting": "[7]", "value": 5.95}, {"measurement": "glycan array binding signal (z-score)", "setting": "[8]", "value": 4.99}, {"measurement": "glycan array binding signal (z-score)", "setting": "[9]", "value": -0.356}, {"measurement": "glycan array binding signal (z-score)", "setting": "[10]", "value": -0.359}, {"measurement": "glycan array binding signal (z-score)", "setting": "[11]", "value": -0.361}, {"measurement": "glycan array binding signal (z-score)", "setting": "Gal(a1-4)Gal(b1-4)Glc", "value": -0.359}, {"measurement": "glycan array binding signal (z-score)", "setting": "[12]", "value": 4.94}, {"measurement": "glycan array binding signal (z-score)", "setting": "[13]", "value": 0.34}, {"measurement": "glycan array binding signal (z-score)", "setting": "[14]", "value": -0.357}, {"measurement": "glycan array binding signal (z-score)", "setting": "[15]", "value": -0.352}, {"measurement": "glycan array binding signal (z-score)", "setting": "[16]", "value": 5.09}, {"measurement": "glycan array binding signal (z-score)", "setting": "[17]", "value": 1.2}, {"measurement": "glycan array binding signal (z-score)", "setting": "Gal3S(b1-4)GlcNAc6S", "value": -0.288}, {"measurement": "glycan array binding signal (z-score)", "setting": "GalNAc(a1-3)Gal", "value": -0.354}, {"measurement": "glycan array binding signal (z-score)", "setting": "[18]", "value": 0.182}, {"measurement": "glycan array binding signal (z-score)", "setting": "GalNAc(b1-3)GalNAc", "value": -0.354}, {"measurement": "glycan array binding signal (z-score)", "setting": "[19]", "value": -0.356}, {"measurement": "glycan array binding signal (z-score)", "setting": "[20]", "value": -0.341}, {"measurement": "glycan array binding signal (z-score)", "setting": "[21]", "value": -0.356}, {"measurement": "glycan array binding signal (z-score)", "setting": "GlcNAc(b1-3)Gal(b1-4)Glc", "value": -0.36}, {"measurement": "glycan array binding signal (z-score)", "setting": "[22]", "value": -0.358}, {"measurement": "glycan array binding signal (z-score)", "setting": "Man(a1-3)[Man(a1-6)]Man", "value": -0.354}, {"measurement": "glycan array binding signal (z-score)", "setting": "[23]", "value": -0.365}]}]}
